Source: the supplement of paper PMC12339681
Counter-ions that a name gives are not always drawn.

System: PBMC-derived induced microglia-like cells (piMGLC)
Test: synaptosome phagocytic index relative to DMSO control (fraction of DMSO); higher = more phagocytosis
Conditions: concentration: 10 uM (2 uM for compounds listed in Table S2); pretreatment time: 24 h; assay time: 3 h

Compound	synaptosome phagocytic index
COc1ccccc1OCC(O)COC(N)=O (configuration not stated) [Methocarbamol]	0.902
Cc1cnc(-c2cc(N3CCN(C(=O)CCS(C)(=O)=O)CC3)ncc2Cl)c(C)c1	0.665
CC(=O)OCC(=O)[C@@]1(O)CC[C@H]2[C@@H]3CCC4=CC(=O)C=C[C@]4(C)[C@H]3[C@@H](O)C[C@@]21C [Prednisolone_acetate]	0.605
CCCN[C@H]1CCc2nc(N)sc2C1 [Pramipexole]	0.882
NNC(=O)c1ccncc1 [Isoniazid]	1.01
CNNCc1ccc(C(=O)NC(C)C)cc1 [Procarbazine_(Hydrochloride)]	1.1
CCC(C)C(N)C(=O)NCCN1CCOCC1 (configuration not stated) [LM11A-31_(dihydrochloride)]	0.844
COCc1ccc(-c2ccc(N(C[C@@H](N)[C@@H](C)OC)C(=O)[C@@H]3C[C@H]3c3ccccn3)cc2)cc1	0.794
CCC(CC)O[C@@H]1C=C(C(=O)O)C[C@H](N)[C@H]1NC(C)=O [Oseltamivir_acid]	0.782
Cc1nc(Nc2ncc(C(=O)Nc3c(C)cccc3Cl)s2)cc(N2CCN(CCO)CC2)n1 [Dasatinib]	0.243
CC(=O)Nc1nnc(S(N)(=O)=O)s1 [Acetazolamide]	1.03
O=C(O)Cc1nn(Cc2nc3cc(C(F)(F)F)ccc3s2)c(=O)c2cscc12	0.982
C[C@@H](NC(=O)c1ccc(F)cc1)c1ccc2c(c1)CCN2C(=O)C1CCOCC1	0.908
CCN(C(=O)c1c(O)c2c(Cl)cccc2n(C)c1=O)c1ccccc1 [Laquinimod]	0.888
CN1C2CCCC1CC(NC(=O)c1nn(C)c3ccccc13)C2 (configuration not stated) [Granisetron_(Hydrochloride)]	0.891
CCN(CC)C(=O)[C@@]1(c2ccccc2)C[C@H]1CN [Milnacipran_((1S-cis)_hydrochloride)]	0.67
Clc1cccc(Cl)c1NC1=NCCN1 [Clonidine_(hydrochloride)]	0.898
COc1cc2c(N3CCN(C(=O)Nc4ccc(OC(C)C)cc4)CC3)ncnc2cc1OCCCN1CCCCC1 [Tandutinib_(hydrochloride)]	0.778
Clc1ccc2c(c1)C(N1CCNCC1)=Nc1ccccc1O2 [Amoxapine]	0.463

Compound	synaptosome phagocytic index
O=C(O)c1cc(/N=N/c2ccc(S(=O)(=O)Nc3ccccn3)cc2)ccc1O [Sulfasalazine]	0.883
Fc1c(Br)cccc1Nc1ncnc2cc3c(cc12)OCCO3	0.118
Nc1nc2c(ncn2COC(CO)CO)c(=O)[nH]1 [Ganciclovir]	0.98
COc1cc(C(C)=O)ccc1OCCCN1CCC(c2noc3cc(F)ccc23)CC1 [Iloperidone]	0.853
CCC(=O)NCC[C@@H]1CCc2ccc3c(c21)CCO3 [Ramelteon]	0.767
CC(C)c1nc(CN(C)C(=O)N[C@H](C(=O)N[C@@H](Cc2ccccc2)C[C@H](O)[C@H](Cc2ccccc2)NC(=O)OCc2cncs2)C(C)C)cs1 [Ritonavir]	0.742
N[C@H](C(=O)O)[C@@H]1CC(Cl)=NO1 [Acivicin]	0.68
CC(=O)NCCCS(=O)(=O)O [Acamprosate_(calcium)]	0.864
C[C@@H](O[C@H]1OCCN(Cc2n[nH]c(=O)[nH]2)[C@H]1c1ccc(F)cc1)c1cc(C(F)(F)F)cc(C(F)(F)F)c1 [Aprepitant]	1.02
CC1(C)S[C@@H]2[C@H](NC(=O)[C@H](N)c3ccc(O)cc3)C(=O)N2[C@H]1C(=O)O [Amoxicillin_(trihydrate)]	0.942
CCOCc1cc(OC)c(-c2ccc(C[C@H](NC(=O)c3c(F)cccc3F)C(=O)O)cc2)c(OC)c1 [Firategrast]	0.931
CCN(CC)C(=O)C1(c2ccccc2)CC1CN (configuration not stated) [Milnacipran_(hydrochloride)]	1.35
O=c1c(-c2ccc(O)cc2)coc2cc(O)ccc12 [Daidzein]	0.94
Cc1ccc(-c2ncn(-c3ccc(Nc4nccc(-c5cccc(N6CCOCC6)c5)n4)cc3)n2)cn1	0.167
CNCCC=C1c2ccccc2CCc2ccccc21 [Nortriptyline_(hydrochloride)]	0.487
CCC(C)n1ncn(-c2ccc(N3CCN(c4ccc(OCC5COC(Cn6cncn6)(c6ccc(Cl)cc6Cl)O5)cc4)CC3)cc2)c1=O (configuration not stated) [Itraconazole]	0.377
CCCCCCCCCC(=O)O [Decanoic_acid]	1.32
Nc1cc(C(F)F)c(-c2nc(N3C4CCC3COC4)nc(N3C4CCC3COC4)n2)cn1	0.347
